Compounds with a hit are over-represented: about 8% of the library has one in this group of screens.
Cav32 inh: human Cav3.2 channel inhibition, primary screen | O95180 | Cav3.2-expressing cells, Fluo-4 calcium fluorescence FDSS; hits give low values | B-score at 10 µM | 100,000 compounds, 4% hits | AID 449739;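 active = single-dose well whose peak fluorescence ratio is a statistical outlier from its plate by either plate-standardised score or position-corrected B-score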
PostGolgi ctrl: inhibits growth of the yeast control strain; efflux-deficient yeast background strain, growth absorbance A615, 16 h; 98,000 compounds, 5% hits; inhibition, % at 10 µM
PostGolgi yeast: growth inhibition of a yeast mutant, post-Golgi transport screen; inhibition, % at 10 µM; 98,000 compounds, 0.9% hits; AID 739; post-Golgi transport phenotypic cell assay;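 note: yeast cells grown in 1536-well plates; yeast grown about 18 h at 30C before absorbance read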
PTK2B oligo ant: antagonists of human Pyk2 oligomerization. 99,000 compounds, 0.83% hits. z-score (the deposit names both 25 µM and 10 µM). Q14289. Q293 cells, Pyk2 FERM NanoBiT luminescence; hits give low values;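 active = Z-score of -3 or lower, scaled per plate to the spread of control and sample wells; inactive = z-score above -3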;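 note: negative z-score means lost luminescence so less FERM oligomerization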
Target sequence (Q14289 whole entry, looked up): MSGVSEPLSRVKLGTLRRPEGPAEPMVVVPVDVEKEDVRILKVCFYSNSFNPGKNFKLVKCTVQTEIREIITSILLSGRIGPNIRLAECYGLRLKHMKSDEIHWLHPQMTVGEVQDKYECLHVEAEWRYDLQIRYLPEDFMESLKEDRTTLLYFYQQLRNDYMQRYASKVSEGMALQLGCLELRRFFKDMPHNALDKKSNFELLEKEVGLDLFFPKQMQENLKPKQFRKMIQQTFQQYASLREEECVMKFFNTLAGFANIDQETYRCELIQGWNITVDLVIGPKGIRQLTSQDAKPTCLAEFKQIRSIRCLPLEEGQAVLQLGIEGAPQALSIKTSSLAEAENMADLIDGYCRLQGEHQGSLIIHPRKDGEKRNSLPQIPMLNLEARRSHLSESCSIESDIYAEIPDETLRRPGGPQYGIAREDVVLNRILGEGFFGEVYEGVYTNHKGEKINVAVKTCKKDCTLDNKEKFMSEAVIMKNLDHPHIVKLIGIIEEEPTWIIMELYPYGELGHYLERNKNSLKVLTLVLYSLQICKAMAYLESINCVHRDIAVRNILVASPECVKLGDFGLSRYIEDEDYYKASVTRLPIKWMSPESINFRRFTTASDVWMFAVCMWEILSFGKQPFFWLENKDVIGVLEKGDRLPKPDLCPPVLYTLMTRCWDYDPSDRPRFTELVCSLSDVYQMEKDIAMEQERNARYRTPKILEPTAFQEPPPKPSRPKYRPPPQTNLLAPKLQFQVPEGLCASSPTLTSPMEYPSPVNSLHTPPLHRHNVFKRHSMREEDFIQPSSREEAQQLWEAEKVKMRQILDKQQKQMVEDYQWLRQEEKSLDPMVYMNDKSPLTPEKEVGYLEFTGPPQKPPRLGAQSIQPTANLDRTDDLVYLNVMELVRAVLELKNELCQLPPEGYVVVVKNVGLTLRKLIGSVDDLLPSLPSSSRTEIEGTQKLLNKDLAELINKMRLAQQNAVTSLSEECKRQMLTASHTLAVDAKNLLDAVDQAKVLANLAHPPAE
* hit, by the source's call; . = not tested or not shown. Cut-off read from the data, not from the text of the source, unless noted: active = inhibition above about 30%; inactive = the rest.

SMILES | Cav32 inh | PostGolgi ctrl | PostGolgi yeast | PTK2B oligo ant
O=C(Nc1cccc(Cl)c1)ON=C1c2ccccc2-c2ccccc21 | -0.091 | 23 | 0 | 1.1
CCOC(=O)c1oc2ccc(S(=O)(=O)n3nc(-c4ccc(C)cc4)cc3N)cc2c1C | 0.44 | 32* | 10 | .
COc1cccc(-n2c(C)nc3c(cnn3-c3ccc(C)cc3)c2=O)c1 | -0.067 | 7 | 18 | 0.15
O=C1C2C(C(=O)N1Cc1cccnc1)C1C=CC2C12CC2 (configuration not stated) | 1 | -3 | -10 | -0.26
CCc1ccc2oc(-c3cc(N)ccc3O)nc2c1 | 1.3 | 53* | 22 | -0.5
Cn1c(=O)c2c(nc(OCc3cccnc3)n2Cc2c(F)cccc2Cl)n(C)c1=O | 2.8 | 30* | -4 | 0.01
Nc1nc(CN2CCN(c3ccccc3)CC2)nc(N2CCCc3ccccc32)n1 | -3 | 5 | 13 | 1.7
O=C(CSc1nnc(-c2ccc(F)cc2)o1)Nc1ccccc1N1CCOCC1 | -1.4 | . | . | 0.23
COc1cccc(/C=N/NC(=O)c2cc(C34CC5CC(CC(C5)C3)C4)[nH]n2)c1 | -2.9 | 66* | -3 | -1.6
Cc1cc(C)nc(-n2nc(C)cc2NC(=O)CNC(C)c2ccccc2)n1 (configuration not stated) | 0.69 | 34* | 8 | 0.39
CCCC1CC(C)(c2csc(Nc3ccc(OCC)cc3)n2)OC1=O (configuration not stated) | -2.4 | . | . | -0.79
O=C(Cc1cccs1)N1CCN(c2ccc(F)cc2)CC1 | -2.1 | . | . | 1.3
CCOC(=O)C(NCc1ccc2c(c1)OCO2)(NC(=O)c1ccccc1)C(F)(F)F (configuration not stated) | -1 | -5 | -18 | -0.36
CC(C)CNC(=O)c1cc2nc(C3CC3)cc(C(F)(F)F)n2n1 | -0.012 | . | . | 0.44
Cc1nc(NS(=O)(=O)c2ccccc2C)c2c3c(sc2n1)CCC3 | -3.3 | 47* | 0 | .
CC(C)CCOCC(=O)Nc1cccc(C(=O)O)c1 | 1 | -4 | -5 | 0.42
COc1ccc(NC(=O)CN(c2cccc(C(F)(F)F)c2)S(C)(=O)=O)cc1OC | -0.32 | 4 | -8 | 0.34
N#CC1=C(N)C(C#N)(C#N)C(c2cccnc2)C2CC(c3ccccc3)CC=C12 (configuration not stated) | -2.5 | 14 | 71* | -1.4
Fc1ccc(-c2cc3nc4c(c(N5CCOCC5)n3n2)CCCC4)cc1 | -4.2 | 57* | 19 | -3
O=C(CCN1C(=O)CSC1=O)Nc1ccccc1 | 0.48 | 1 | 16 | -1
CN(C)CCNC(=O)C(C(=O)c1ccc(F)cc1)n1ccccc1=O (configuration not stated) | -0.024 | 6 | 4 | 0.09
O=C(Nc1nn(Cc2ccc(Cl)cc2)cc1Br)c1ccc(COc2ccccc2Cl)o1 | -6.2* | 2 | 4 | -1.9
NC(=O)c1sc2nc3c(c(-c4ccc(Cl)cc4)c2c1N)CCCC3 | 0.4 | 35* | 7 | 0.05
Cc1ccc(-n2c(C)cc3c2CCCC3=O)cc1 | -0.88 | 4 | -2 | -0.87
CCn1c(CNc2ccccc2Cl)nnc1SCC(=O)OC1CCCCC1 | -4.5* | 17 | 0 | 1.2
SMILES | Cav32 inh | PostGolgi ctrl | PostGolgi yeast | PTK2B oligo ant
COc1ccccc1N1CCN(C(=O)CSc2nc3ccccc3o2)CC1 | 0.095 | 8 | 33* | -0.27
Cc1ccccc1-c1nc2sc3c(c2c(=O)o1)CCC3 | -0.17 | . | . | 0.48
CCc1cc2c(=O)n(-c3ccc(C)cc3)cnc2s1 | -0.95 | . | . | -0.54
COc1ccc(Cl)cc1NC(=O)C1CCCN(S(=O)(=O)c2cccc3nonc23)C1 (configuration not stated) | -0.045 | 1 | 3 | 0.34
O=C(CSc1ccc(Cl)cc1)N1CCN(c2ccc([N+](=O)[O-])cc2Cl)CC1 | -3.7 | 78* | 82* | 1.8
CCC(C)[C@H](N)c1cn([C@@H](Cc2cc3ccccc3[nH]2)C(=O)N2CCNCC2)nn1 (some centres not stated) | 0.52 | . | . | .
COc1ccc(C(=O)c2ccc(N3CCN(C4CC(=O)NC4=O)CC3)cc2)cc1F (configuration not stated) | 0.087 | -2 | -8 | 0.71
CC#CCN1c2ccccc2[C@]23C[C@@H](C(=O)OC)N=C2NC(C(=O)OC)=C(C(=O)OC)[C@H]13 | 1.8 | . | . | .
Cc1cccc(N2CCN(C(=O)c3ccc(NS(=O)(=O)c4c(C)noc4C)cc3)CC2)c1C | -7.2* | 14 | 5 | 0.34
COCc1c(C(=O)N2CCN(c3ccc(C(F)(F)F)cn3)CC2)oc2ccccc12 | -4.7* | 12 | 3 | 0.63
Cc1cc(C(=O)OCn2nnc3ccccc3c2=O)c(C)n1-c1ccccc1 | . | 30 | 25 | -3.7*
CCN(CC)c1ccc(NC(=O)OC)cc1 | 0.11 | -1 | 8 | -0.63
O=C(CSCc1ccc(Cl)cc1)Nc1ccc2c(c1)OCCO2 | -3 | -6 | 0 | -0.83
Cc1nc2c(C(=O)NCCC(C)C)c[nH]n2c(=O)c1Cc1ccccc1F | -5.2* | -3 | 12 | -1.8
c1ccc(C(c2nnnn2C2CCCC2)N2CCN(c3ccccc3)CC2)cc1 (configuration not stated) | -5.1* | . | . | -2.1
COC(=O)c1cn(C(=O)c2ccccc2F)nc1N | 0.23 | -1 | 1 | 0.34
Cc1ccc(NCc2nc3ccccc3n2C)cc1 | -0.19 | 34* | -1 | -0.46
CCOc1ccccc1OCCOc1ccccc1OC(C)C | -5.4* | 3 | 4 | 1.2
O=C(c1ccc(Cl)cc1)C1CCN(C(=O)C2CC2)CC1 | 0.81 | 19 | 23 | 0.39
CCOC(=O)c1c(CN2CCN(C)CC2)n(C)c2cc(Br)c(OC)cc12 | -0.35 | 5 | -10 | -0.38
Cc1cc(OCC(=O)Nc2ccc3c(c2)OCCO3)ccc1Cl | -1 | -1 | -9 | 1.2
CCCCN1C(=O)/C(=C2\SC(N3CCCCC3)=NC2=O)c2ccccc21 | -2.2 | 40* | 0 | -1.2
CCc1c(C)nc2c(C#N)c(C)[nH]n2c1=O | -0.021 | -3 | -9 | 0.4
CCOC(=O)c1c(-c2ccc(C)o2)csc1NC(=O)CSc1nnc(C)s1 | -6.2* | 23 | -6 | 0.97
O=C(O)C1C2CCC(O2)C1C(=O)NCCC1=CCCCC1 (configuration not stated) | 0.36 | 30* | -2 | -0.43
SMILES | Cav32 inh | PostGolgi ctrl | PostGolgi yeast | PTK2B oligo ant
Cc1ccc(NC(=O)CSc2nnc(Cc3cccn3C)n2-c2ccc(F)cc2)c(C)c1 | -10* | 11 | 3 | .
Cc1nc(CSc2ccc(Cl)cc2)cc(NCc2ccccc2)n1 | -8.3* | 26 | 6 | -0.84
CC(=O)Oc1ccc(NC(=O)CSc2ccccc2)cc1 | 0.56 | 37* | -8 | -0.06
O=C(NC(NC(=S)Nc1ccccc1)C(Cl)(Cl)Cl)c1cccc(Cl)c1 (configuration not stated) | -1.6 | 19 | 7 | -2.7
CCOc1ccccc1N1CCN(C(=O)Nc2cccc(Cl)c2)CC1 | -6.1* | 6 | 2 | 0.3
COc1cc(/C=N/NC(=Nc2ccc(C)cc2)c2nc3ccccc3s2)ccc1O | -0.036 | 55* | 0 | -1.9
COC(=O)c1sccc1NC(=O)CSc1cc(Cl)ccc1Cl | . | 17 | -19 | -0.33
COc1ccc(-c2nc3ccccn3c2NCc2ccc3c(c2)OCO3)cc1 | -4* | . | . | -0.2
Cc1cccc(N2CCN(CCNC(=O)c3cc4c(s3)CS(=O)(=O)C4)CC2)c1C | -0.04 | -13 | 16 | -0.14
